Bioassay records from PubChem BioAssay.
NPR1 antag = human Npr1 receptor antagonism; HEK293 hNpr1 GloSensor cGMP, ANP-stimulated luminescence; Potency, µM (top dose mostly 46.3 µM), without a hit: top-dose activity change, negative = inhibition, usual class: inhibitors; 1.6% of 76,000 active; AID 1347048; calls by dose curve; further: nearly all actives have a fitted effect of over 60% in size
Target sequence (P16066 whole entry, looked up): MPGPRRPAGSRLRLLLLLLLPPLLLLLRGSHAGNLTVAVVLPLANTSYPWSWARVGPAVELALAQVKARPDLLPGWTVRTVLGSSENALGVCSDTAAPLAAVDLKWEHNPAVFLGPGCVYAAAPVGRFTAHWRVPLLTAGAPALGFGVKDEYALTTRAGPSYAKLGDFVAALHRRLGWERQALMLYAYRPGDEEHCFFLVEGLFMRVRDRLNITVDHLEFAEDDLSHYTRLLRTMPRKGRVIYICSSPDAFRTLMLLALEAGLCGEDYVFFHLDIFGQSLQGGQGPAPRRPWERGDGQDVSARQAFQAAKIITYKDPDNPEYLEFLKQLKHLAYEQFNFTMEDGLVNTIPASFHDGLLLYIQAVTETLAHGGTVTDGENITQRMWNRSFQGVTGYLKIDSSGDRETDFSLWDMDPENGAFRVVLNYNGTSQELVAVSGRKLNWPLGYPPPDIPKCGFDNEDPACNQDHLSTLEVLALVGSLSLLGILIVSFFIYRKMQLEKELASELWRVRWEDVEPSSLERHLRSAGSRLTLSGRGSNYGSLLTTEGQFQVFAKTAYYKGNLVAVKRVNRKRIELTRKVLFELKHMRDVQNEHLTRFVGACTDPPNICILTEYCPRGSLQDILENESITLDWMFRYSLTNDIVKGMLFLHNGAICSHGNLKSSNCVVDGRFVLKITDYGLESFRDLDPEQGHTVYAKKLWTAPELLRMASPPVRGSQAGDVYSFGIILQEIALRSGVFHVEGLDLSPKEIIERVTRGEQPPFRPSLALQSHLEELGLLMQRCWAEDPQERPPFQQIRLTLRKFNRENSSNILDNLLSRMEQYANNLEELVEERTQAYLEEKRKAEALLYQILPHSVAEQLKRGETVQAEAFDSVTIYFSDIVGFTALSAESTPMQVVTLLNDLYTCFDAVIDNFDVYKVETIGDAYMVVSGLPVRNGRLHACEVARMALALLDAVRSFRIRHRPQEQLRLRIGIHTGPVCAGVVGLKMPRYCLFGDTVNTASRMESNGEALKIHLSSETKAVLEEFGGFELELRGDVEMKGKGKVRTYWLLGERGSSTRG
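Compound pre-incubated 30 min at room temperature on GloSensor-loaded HEK293 cells stably carrying hNpr1 and the pGS-40F cGMP biosensor. Stimulation uses hNppA at 0.1 nM final; luminescence is taken at baseline and 20 min post-agonist.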
HEK cytotox = cytotoxic compounds in HEK 293 cells. 6.6% of 94,000 active. Potency, µM (highest dose often 115 µM), without a hit: top-dose activity change, negative = cytotoxicity, hits mostly inhibitors. HEK 293 viability, ATP luminescence (CellTiter-Glo), 48-72 h. AID 1345083; further: nearly all actives have a fitted effect of over 60% in size
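Pintool-delivered compounds were incubated with HEK 293 cells (250 cells/well) at 37 degree Celsius for 48 or 72 hr. ATP-dependent luminescence (CellTiter-Glo) then reported remaining viable cells.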
NIH3T3 tox = NIH 3T3 cell cytotoxicity; NIH 3T3 viability, CellTiter-Glo ATP luminescence, 48-72 h; Potency, µM (doses to about 96.7 µM), inactives show top-dose activity change, negative = cytotoxicity, actives largely listed as inhibitors; 4.3% of 94,000 active; AID 1345082; further: nearly all actives have a fitted effect of over 55% in size
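First NIH 3T3 cells are plated at 400 cells/well; next compound is pinned in; then plates incubate 48 or 72 hr at 37 °C; finally CellTiter-Glo is added and luminescence read after 10 min.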
FLuc inh = blocks purified firefly luciferase enzyme activity | 2.5% of 76,000 active | P08659 | Potency, µM (doses to about 115 µM), hits mostly inhibitors | purified P. pyralis luciferase, luminescence, biochemical | AID 1347043; further: nearly all actives have a fitted effect of over 65% in size
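Purified P. pyralis luciferase (10nM final) in 50mM Tris acetate pH 7.5, 10mM Mg acetate, 0.01% Tween-20, 0.05% BSA with 10uM D-luciferin and 10uM ATP. Compounds titrated qHTS. Luminescence imaged on CCD.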
Starred values were filed as active, the others as inactive; i = inactive; u = inconclusive; x = no result given; [ ] = another dose, or the depositor's remark. This is a sample that favours compounds with a hit; in the whole collection about 11% have one here. Unless noted, the call rests on the fitted dose curve; in most records, active means well fitted curve in the direction sought with a large enough effect; inconclusive means small, poorly fitted or top-dose-only effect, or another doubt; inactive means no such curve, though single readings can be large; an effect the other way counts as inactive or inconclusive. On the % scale 0 is the no-effect control and ±100 the full control effect; potency means the concentration at half of the fitted maximal effect.

SMILES	NPR1 antag	HEK cytotox	NIH3T3 tox	FLuc inh
O=C(C1CCN([S+](=O)([O-])c2cccs2)CC1)N1CCCC1c1nc2ccncc2[nH]1 (stereo not drawn)	x	i	2.0%	x
O=C(C1CCCC1)N1CC2(CCN(Cc3c[nH]c4ccccc34)CC2)Cc2ccccc21	x	20µM*	12.6µM*	x
Cc1nn(-c2ccc(C(C)(C)C)cc2)c(C)c1[C@@H]1C=C[C@@H](NC(=O)c2cccs2)C1	-10.4%[70.6 µM]	35.5µM*	u	20µM*
O=C(Nc1ccc(Cl)cc1Cl)c1ccc2ccnn2c1	-4.8%[70.6 µM]	u	-20.7%[138 µM]	2.82µM*
CCOc1cccc(-c2nc(C(=O)NCc3ccccc3)cs2)c1	u	u	u	i
CC(C)(C)c1ccnc(N[C@H]2CO[C@H]3[C@@H]2OC[C@@H]3NS(=O)(=O)c2cccs2)n1	10µM*	u	79.4µM*	u
Cn1cc(CN2CCN(C(=O)c3c[nH]c4ccccc34)CC2)ccc1=O	-2.5%	-29.6%	-16.1%	31.6µM*
COc1ccccc1OCCNC(=O)C1CCN(c2cc(C(F)(F)F)ncn2)CC1	u	-25.1%	u	i
Cc1ccc(C(=O)N2CCN(C(=O)c3nc4cccnc4n(C4CCCC4)c3=O)CC2)cc1	x	i	0.8%	x
COc1ccccc1C(CC(=O)NCCc1ccccc1)c1c[nH]c2ccccc12 (stereo not drawn)	-5.0%	u	39.8µM*	u
COc1ccc(CN2Cc3[nH]cnc3C[C@H]2C(=O)N2CCC(Cc3ccccc3)CC2)cc1	-12.4%	79.4µM*	17.8µM*	i
CC(=O)N1CCN(C(=O)c2ccc3c(c2)NC(C)(CCCCc2ccccc2)CO3)CC1 (stereo not drawn)	-24.0%[70.6 µM]	u	u	i
Cc1cc(-c2ccnc(-c3nnc(C)n3-c3ccccc3)c2)ccn1	-0.4%[70.6 µM]	44.7µM*	25.1µM*	i
COCCCNC(=O)c1ccc2nnc(Cc3ccco3)n2c1	x	i	2.3%[138 µM]	x
Cc1ccsc1-c1[nH]nc2ncc(-c3ccccc3)nc12	-11.2%[70.6 µM]	u	u	i
Cc1cn2nc(C(=O)N3CCC(NC(=O)c4sccc4C)CC3)cc2c(=O)[nH]1	14.1%	-7.9%	-20.8%	i
O=C(NC1CCN(c2nccc(Nc3ccccc3Cl)n2)CC1)c1ccccc1	x	39.8µM*	u	x
O=C(c1cccc(F)c1)N1CCN(C(=O)c2nnn3c2COC(c2ccc(F)cc2)C3)CC1 (stereo not drawn)	u	u	-17.7%	i
O=C(NCCc1ccc(Cl)cc1)c1nc(-c2ccccc2)c2ccccn12	5.5%	u	u	i
COc1ccc(Nc2ccnc(N3CCC(NC(=O)C4CC4)CC3)n2)cc1	x	u	-19.6%	x
COC(=O)c1cccc(NC(=S)N[C@@H]2C=C[C@@H](c3c(C)nn(-c4ccc(C(C)C)cc4)c3C)C2)c1	u	u	u	12.6µM*
COCCn1c(=O)c(C(=O)N2CCN([S+](=O)([O-])c3cccc(C(F)(F)F)c3)CC2)nc2cccnc21	x	0.1%	-20.7%	x
COC(=O)c1cccc(NC(=S)N[C@H]2CO[C@H]3[C@@H]2OC[C@@H]3n2cc(CC3CCCCC3)nn2)c1	u	39.8µM*	u	i
COc1ccc(S(=O)(=O)N2C[C@@H]3C[C@H](C2)c2ccc(NC(=O)c4cnccn4)c(=O)n2C3)cc1	-0.3%	3.7%	1.1%	i
O=C(CCC[C@H]1NC[C@@H]2C[C@H]1CN(Cc1ccccc1)C2)Nc1cccc(F)c1	-3.1%	u	u	i
Cc1ccc(NC(=O)c2cnc(-c3ccccc3)nc2-c2ccncc2)c(Br)c1	-24.0%	2.6%	i	i
O=C1c2c(nc(COc3ccc(Cl)cc3)n2Cc2ccccc2)NCCN1CC1CCOCC1	-20.3%	u	u	i
CC(C)C[C@@H]1N[C@H](C(=O)NCc2cccs2)Cc2c[nH]c3cccc1c23	1.4%[70.6 µM]	39.8µM*	39.8µM*	i
O=C1Nc2ccccc2CC12CCN2Cc1ccccc1C(F)(F)F (stereo not drawn)	-7.8%[70.6 µM]	79.4µM*	u	i
C=CCCOC(=O)N1CCC(=O)N(CC)C[C@H]2COc3cc(OC)ccc3[C@H]21	x	5.0%	u	x
